Assay results reported in PubChem BioAssay AID1159580 (chemical genetic matrix, 2015).
Screen size: about 5,500 compounds; about 2,000 (36%) were called active. Not shown: some 18% with an inconclusive outcome. Cut-off read from the data, not from the text of the source: active = normalized growth mostly below about 0.91 (no sharp cut-off); inconclusive = no clear call, values can overlap the other calls; inactive = mostly above about 0.92. This is one part of the list.

Test: chemical genetic growth profiling, strain panel (AID 1159580);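 note: tested at 20 µM; growth read once vehicle control cultures reached saturation at 30 °C; 1 = growth at the plate median or of vehicle wells; lower values mean less growth of the strain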
Details: growth OD
[1] = S. cerevisiae deletion strains, locus YAL013W, strain DEP1, stronger effect = lower value
[2] = S. cerevisiae deletion strains, locus YNL128W, strain TEP1, stronger effect = lower value
[3] = S. cerevisiae deletion strains, locus YPL241C, strain CIN2, stronger effect = lower value

Measured: normalized growth

Nc1ncn(C2OC(CO)C(O)C2O)c(=O)n1 (stereo unspecified)
inactive: [1] 1.02 | S. cerevisiae deletion strains, locus YAL040C, strain CLN3, stronger effect = lower value 0.999 | S. cerevisiae deletion strains, locus YCL061C, strain MRC1 (second series), stronger effect = lower value 0.999 | S. cerevisiae deletion strains, locus YER002W, strain NOP16, stronger effect = lower value 0.997 | [2] 0.994 | S. cerevisiae deletion strains, locus YNL175C, strain NOP13, stronger effect = lower value 0.992 | S. cerevisiae deletion strains, locus YNL197C, strain WHI3, stronger effect = lower value 1.01 | S. cerevisiae deletion strains, locus YNL224C, strain SQS1, stronger effect = lower value 0.988 | S. cerevisiae deletion strains, locus YOR083W, strain WHI5 (second series), stronger effect = lower value 1 | [3] 1

NCCCCCCNS(=O)(=O)c1cccc2c(Cl)cccc12
inactive: [1] 1 | S. cerevisiae deletion strains, locus YBR021W, strain FUR4, stronger effect = lower value 1 | S. cerevisiae deletion strains, locus YBR229C, strain ROT2, stronger effect = lower value 0.982 | S. cerevisiae deletion strains, locus YCL029C, strain bik1, stronger effect = lower value 0.983 | S. cerevisiae deletion strains, locus YDL035C, strain GPR1, stronger effect = lower value 0.989 | S. cerevisiae deletion strains, locus YDL074C, strain BRE1, stronger effect = lower value 1.02 | S. cerevisiae deletion strains, locus YDL101C, strain DUN1, stronger effect = lower value 0.991 | S. cerevisiae deletion strains, locus YDL134C, strain PPH21, stronger effect = lower value 0.985 | S. cerevisiae deletion strains, locus YDL185W, strain tfp1, stronger effect = lower value 0.986 | S. cerevisiae deletion strains, locus YDL192W, strain arf1, stronger effect = lower value 0.996 | S. cerevisiae deletion strains, locus YDR101C, strain arx1, stronger effect = lower value 0.997 | S. cerevisiae deletion strains, locus YDR150W, strain NUM1, stronger effect = lower value 0.987 | S. cerevisiae deletion strains, locus YDR162C, strain NBP2, stronger effect = lower value 1.01 | S. cerevisiae deletion strains, locus YDR318W, strain mcm21, stronger effect = lower value 0.973 | S. cerevisiae deletion strains, locus YDR388W, stronger effect = lower value 0.99 | S. cerevisiae deletion strains, locus YDR502C, strain sam2, stronger effect = lower value 0.984 | S. cerevisiae deletion strains, locus YEL061C, strain CIN8, stronger effect = lower value 0.995 | S. cerevisiae deletion strains, locus YER110C, stronger effect = lower value 0.99 | S. cerevisiae deletion strains, locus YER155C, strain BEM2, stronger effect = lower value 1.01 | S. cerevisiae deletion strains, locus YER167W, strain BCK2, stronger effect = lower value 0.979 | S. cerevisiae deletion strains, locus YGL078C, strain dbp3, stronger effect = lower value 0.998 | S. cerevisiae deletion strains, locus YGL086W, strain mad1, stronger effect = lower value 0.958 | S. cerevisiae deletion strains, locus YGL248W, strain PDE1, stronger effect = lower value 0.968 | S. cerevisiae deletion strains, locus YGR078C, strain PAC10, stronger effect = lower value 1 | S. cerevisiae deletion strains, locus YGR135W, strain pre9, stronger effect = lower value 0.988 | S. cerevisiae deletion strains, locus YGR229C, strain SMI1, stronger effect = lower value 1.01 | S. cerevisiae deletion strains, locus YGR252W, strain gcn5, stronger effect = lower value 0.908 | S. cerevisiae deletion strains, locus YHR030C, strain SLT2, stronger effect = lower value 0.989 | S. cerevisiae deletion strains, locus YHR079C, strain IRE1 (second series), stronger effect = lower value 0.978 | S. cerevisiae deletion strains, locus YHR094C, strain hxt1, stronger effect = lower value 1 | S. cerevisiae deletion strains, locus YHR129C, strain ARP1, stronger effect = lower value 1 | S. cerevisiae deletion strains, locus YHR200W, strain rpn10, stronger effect = lower value 0.979 | S. cerevisiae deletion strains, locus YIL066C, strain RNR3, stronger effect = lower value 0.996 | S. cerevisiae deletion strains, locus YIL073C, strain SPO22, stronger effect = lower value 0.957 | S. cerevisiae deletion strains, locus YIL125W, strain kgd1, stronger effect = lower value 0.997 | S. cerevisiae deletion strains, locus YIR030C, strain dcg1, stronger effect = lower value 0.992 | S. cerevisiae deletion strains, locus YJL095W, strain BCK1, stronger effect = lower value 0.988 | S. cerevisiae deletion strains, locus YJL134W, strain LCB3, stronger effect = lower value 0.995 | S. cerevisiae deletion strains, locus YJL168C, strain set2, stronger effect = lower value 0.994 | S. cerevisiae deletion strains, locus YJL187C, strain SWE1 (second series), stronger effect = lower value 0.993 | S. cerevisiae deletion strains, locus YJR043C, strain POL32, stronger effect = lower value 0.971 | S. cerevisiae deletion strains, locus YJR075W, strain HOC1, stronger effect = lower value 1.02 | S. cerevisiae deletion strains, locus YKL009W, strain mrt4, stronger effect = lower value 0.953 | S. cerevisiae deletion strains, locus YKL068W, stronger effect = lower value 0.999 | S. cerevisiae deletion strains, locus YKL085W, strain MDH1 (second series), stronger effect = lower value 0.991 | S. cerevisiae deletion strains, locus YKL085W, strain MDH1, stronger effect = lower value 0.991 | S. cerevisiae deletion strains, locus YKL190W, strain CNB1, stronger effect = lower value 0.996 | S. cerevisiae deletion strains, locus YKR001C, strain vps1, stronger effect = lower value 0.983 | S. cerevisiae deletion strains, locus YLR039C, strain RIC1, stronger effect = lower value 1.01 | S. cerevisiae deletion strains, locus YLR058C, strain SHM2, stronger effect = lower value 0.988 | S. cerevisiae deletion strains, locus YLR102C, strain apc9, stronger effect = lower value 1 | S. cerevisiae deletion strains, locus YLR262C, strain YPT6, stronger effect = lower value 1.02 | S. cerevisiae deletion strains, locus YLR268W, strain sec22, stronger effect = lower value 0.999 | S. cerevisiae deletion strains, locus YLR330W, strain CHS5, stronger effect = lower value 0.997 | S. cerevisiae deletion strains, locus YLR342W, strain FKS1 (second series), stronger effect = lower value 0.935 | S. cerevisiae deletion strains, locus YLR371W, strain rom2, stronger effect = lower value 0.993 | S. cerevisiae deletion strains, locus YLR418C, strain cdc73, stronger effect = lower value 1 | S. cerevisiae deletion strains, locus YML016C, strain PPZ1, stronger effect = lower value 0.989 | S. cerevisiae deletion strains, locus YML032C, strain rad52, stronger effect = lower value 0.961 | S. cerevisiae deletion strains, locus YML124C, strain tub3, stronger effect = lower value 0.987 | S. cerevisiae deletion strains, locus YMR078C, strain ctf18, stronger effect = lower value 0.98 | S. cerevisiae deletion strains, locus YMR223W, strain ubp8, stronger effect = lower value 0.961 | S. cerevisiae deletion strains, locus YMR263W, strain SAP30, stronger effect = lower value 1.01 | S. cerevisiae deletion strains, locus YMR307W, strain GAS1, stronger effect = lower value 0.942 | S. cerevisiae deletion strains, locus YNL067W, strain RPL9B, stronger effect = lower value 1.01 | [2] 1.01 | S. cerevisiae deletion strains, locus YNL153C, strain GIM3, stronger effect = lower value 1 | S. cerevisiae deletion strains, locus YNL233W, strain BNI4, stronger effect = lower value 0.996 | S. cerevisiae deletion strains, locus YNL250W, strain rad50, stronger effect = lower value 0.981 | S. cerevisiae deletion strains, locus YNL271C, strain bni1, stronger effect = lower value 0.997 | S. cerevisiae deletion strains, locus YNL298W, strain CLA4, stronger effect = lower value 0.983 | S. cerevisiae deletion strains, locus YNL307C, strain MCK1, stronger effect = lower value 0.965 | S. cerevisiae deletion strains, locus YNL322C, strain KRE1, stronger effect = lower value 0.995 | S. cerevisiae deletion strains, locus YNR052C, strain pop2, stronger effect = lower value 0.974 | S. cerevisiae deletion strains, locus YOL006C, strain TOP1, stronger effect = lower value 0.955 | S. cerevisiae deletion strains, locus YOL012C, strain htz1 0.747 | S. cerevisiae deletion strains, locus YOL147C, strain pex11, stronger effect = lower value 0.994 | S. cerevisiae deletion strains, locus YOR061W, strain CKA2, stronger effect = lower value 0.995 | S. cerevisiae deletion strains, locus YOR069W, strain VPS5, stronger effect = lower value 0.988 | S. cerevisiae deletion strains, locus YOR136W, strain idh2, stronger effect = lower value 0.991 | S. cerevisiae deletion strains, locus YOR144C, strain elg1, stronger effect = lower value 0.993 | S. cerevisiae deletion strains, locus YOR184W, strain ser1, stronger effect = lower value 0.961 | S. cerevisiae deletion strains, locus YOR316C, strain cot1, stronger effect = lower value 0.986 | S. cerevisiae deletion strains, locus YPL055C, strain LGE1, stronger effect = lower value 1.04 | [3] 0.998 | S. cerevisiae deletion strains, locus YPR119W, strain clb2, stronger effect = lower value 1 | S. cerevisiae deletion strains, locus YPR141C, strain kar3, stronger effect = lower value 0.999 | S. cerevisiae deletion strains, locus YPR163C, strain tif3, stronger effect = lower value 0.985 | S. cerevisiae deletion strains, locus YPR167C, strain met16, stronger effect = lower value 0.986 | S. cerevisiae deletion strains, strain wtn01, stronger effect = lower value 0.981 | S. cerevisiae strains, strain wild type, stronger effect = lower value 0.997
